Several values for one entry are separate records, joined by “and”; a condition that tells them apart may be missing. Identical values can stand only once. Hit rate of the full screen: of about 5,500 compounds, about 2,000 (36%) were called active. Another 18% or so got no clear call; they are omitted. Cut-off read from the data, not from the text of the source: active = normalized growth mostly below about 0.91 (no sharp cut-off); inconclusive = no clear call, values can overlap the other calls; inactive = mostly above about 0.92. Some of the results follow.
Assay: chemical genetic growth profiling, strain panel (AID 1159580);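 note: tested at 20 µM; growth read once vehicle control cultures reached saturation at 30 °C; 1 = growth at the plate median or of vehicle wells; lower values mean less growth of the strain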
Conditions: S. cerevisiae deletion strains, growth OD

Measured: normalized growth

CCN(CC)CCOC(=O)C1(C2CCCCC2)CCCCC1
active: locus YAL013W, strain DEP1, active compounds read low 0.892
inactive: locus YAL021C, strain ccr4, active compounds read low 0.925 | locus YAL026C, strain drs2, active compounds read low 0.97 | locus YAL030W, strain snc1, active compounds read low 0.985 | locus YAL040C, strain CLN3, active compounds read low 1.01 | locus YBL061C, strain skt5, active compounds read low 0.99 | locus YBR009C, strain hhf1, active compounds read low 0.97 | locus YBR021W, strain FUR4, active compounds read low 0.862 | locus YBR023C, strain chs3, active compounds read low 0.972 | locus YBR171W, strain sec66, active compounds read low 0.987 | locus YBR229C, strain ROT2, active compounds read low 1.01 | locus YBR231C, strain swc5, active compounds read low 0.998 | locus YBR279W, strain paf1, active compounds read low 0.973 | locus YCL011C, strain gbp2, active compounds read low 0.928 | locus YCL016C, strain dcc1, active compounds read low 0.95 | locus YCL029C, strain bik1, active compounds read low 0.99 | locus YCL061C, strain MRC1 (second series), active compounds read low 0.998 | locus YCL069W, strain vba3, active compounds read low 0.996 | locus YCR088W, strain abp1, active compounds read low 0.988 | locus YDL005C, strain med2, active compounds read low 0.985 | locus YDL035C, strain GPR1, active compounds read low 1.02 | locus YDL040C, strain nat1, active compounds read low 0.99 | locus YDL074C, strain BRE1, active compounds read low 0.965 | locus YDL101C, strain DUN1, active compounds read low 0.998 | locus YDL134C, strain PPH21, active compounds read low 1.02 | locus YDL185W, strain tfp1, active compounds read low 1 | locus YDL192W, strain arf1, active compounds read low 0.985 | locus YDR001C, strain nth1, active compounds read low 0.979 | locus YDR069C, strain doa4, active compounds read low 0.983 | locus YDR101C, strain arx1, active compounds read low 0.995 | locus YDR137W, strain rgp1, active compounds read low 1.08 | locus YDR150W, strain NUM1, active compounds read low 1.01 and 0.995 | locus YDR159W, strain sac3, active compounds read low 0.945 | locus YDR162C, strain NBP2, active compounds read low 1.01 | locus YDR195W, strain ref2 0.994 | locus YDR297W, strain sur2, active compounds read low 0.99 | locus YDR318W, strain mcm21, active compounds read low 0.972 | locus YDR334W, strain swr1, active compounds read low 0.98 | locus YDR335W, strain msn5, active compounds read low 0.981 | locus YDR363W, strain ESC2, active compounds read low 0.971 | locus YDR388W, active compounds read low 0.982 | locus YDR392W, strain spt3, active compounds read low 0.875 | locus YDR502C, strain sam2, active compounds read low 0.956 | locus YEL003W, strain gim4, active compounds read low 0.987 | locus YEL037C, strain rad23, active compounds read low 0.983 | locus YEL061C, strain CIN8 (second series), active compounds read low 0.978 | locus YEL061C, strain CIN8, active compounds read low 1 | locus YER002W, strain NOP16, active compounds read low 1.02 | locus YER015W, strain faa2, active compounds read low 0.944 | locus YER016W, strain bim1, active compounds read low 0.969 | locus YER110C, active compounds read low 0.988 | locus YER111C, strain swi4, active compounds read low 0.993 | locus YER155C, strain BEM2 (second series), active compounds read low 0.976 | locus YER155C, strain BEM2, active compounds read low 1.01 | locus YER167W, strain BCK2, active compounds read low 1.01 | locus YFR010W, strain ubp6, active compounds read low 0.972 | locus YGL078C, strain dbp3, active compounds read low 0.983 | locus YGL086W, strain mad1, active compounds read low 0.971 | locus YGL167C, strain pmr1, active compounds read low 0.985 | locus YGL173C, strain kem1, active compounds read low 1 | locus YGL227W, strain vid30, active compounds read low 0.974 | locus YGL240W, strain doc1, active compounds read low 0.984 | locus YGL248W, strain PDE1, active compounds read low 0.991 | locus YGL253W, strain hxk2, active compounds read low 0.985 | locus YGR078C, strain PAC10, active compounds read low 0.972 and 1.05 | locus YGR135W, strain pre9, active compounds read low 0.921 | locus YGR252W, strain gcn5, active compounds read low 0.889 | locus YHR013C, strain ard1, active compounds read low 0.944 | locus YHR027C, strain rpn1, active compounds read low 0.968 | locus YHR030C, strain SLT2, active compounds read low 1 and 1.05 | locus YHR079C, strain IRE1 (second series), active compounds read low 0.982 | locus YHR079C, strain IRE1, active compounds read low 1.02 | locus YHR094C, strain hxt1, active compounds read low 0.992 | locus YHR129C, strain ARP1, active compounds read low 1 | locus YHR142W, strain chs7, active compounds read low 0.987 | locus YHR200W, strain rpn10, active compounds read low 0.986 | locus YIL066C, strain RNR3, active compounds read low 1.01 | locus YIL073C, strain SPO22, active compounds read low 0.997 | locus YIL125W, strain kgd1, active compounds read low 0.99 | locus YIR030C, strain dcg1, active compounds read low 0.997 | locus YJL092W, strain hpr5, active compounds read low 0.969 | locus YJL095W, strain BCK1 (second series), active compounds read low 0.978 | locus YJL095W, strain BCK1, active compounds read low 0.929 and 1.04 | locus YJL115W, strain asf1, active compounds read low 0.983 | locus YJL129C, strain trk1, active compounds read low 0.98 | locus YJL134W, strain LCB3, active compounds read low 1.01 | locus YJL154C, strain vps35, active compounds read low 0.982 | locus YJL164C, strain tpk1, active compounds read low 0.951 | locus YJL166W, strain qcr8, active compounds read low 1 | locus YJL168C, strain set2, active compounds read low 0.981 | locus YJL187C, strain SWE1 (second series), active compounds read low 0.974 | locus YJR043C, strain POL32, active compounds read low 1.06 | locus YJR066W, strain TOR1, active compounds read low 0.951 | locus YJR075W, strain HOC1, active compounds read low 0.952 and 0.974 | locus YKL009W, strain mrt4, active compounds read low 0.971 | locus YKL068W, active compounds read low 0.992 | locus YKL085W, strain MDH1 (second series), active compounds read low 0.963 | locus YKL085W, strain MDH1, active compounds read low 0.963 | locus YKL160W, strain elf1, active compounds read low 1.01 | locus YKR001C, strain vps1, active compounds read low 1 | locus YKR026C, strain gcn3, active compounds read low 0.982 | locus YKR091W, strain srl3, active compounds read low 0.978 | locus YLL001W, strain dnm1, active compounds read low 0.998 | locus YLL026W, active compounds read low 0.997 | locus YLL041C, strain sdh2, active compounds read low 0.987 | locus YLR027C, strain aat2, active compounds read low 0.994 | locus YLR039C, strain RIC1, active compounds read low 1.3 | locus YLR058C, strain SHM2, active compounds read low 0.985 | locus YLR102C, strain apc9, active compounds read low 0.987 | locus YLR113W, strain HOG1, active compounds read low 1.05 | locus YLR221C, strain rsa3, active compounds read low 0.952 | locus YLR258W, strain gsy2, active compounds read low 0.955 | locus YLR262C, strain YPT6 (second series), active compounds read low 1.04 | locus YLR262C, strain YPT6, active compounds read low 1.25 | locus YLR268W, strain sec22, active compounds read low 0.965 | locus YLR320W, strain mms22, active compounds read low 0.93 | locus YLR330W, strain CHS5, active compounds read low 0.999 | locus YLR342W, strain FKS1 (second series), active compounds read low 0.905 | locus YLR342W, strain FKS1, active compounds read low 0.983 | locus YLR357W, strain rsc2, active compounds read low 0.965 | locus YLR370C, strain arc18, active compounds read low 0.979 | locus YLR371W, strain rom2, active compounds read low 0.973 | locus YLR384C, strain iki3, active compounds read low 0.993 | locus YLR418C, strain cdc73, active compounds read low 0.847 | locus YML016C, strain PPZ1, active compounds read low 0.997 | locus YML032C, strain rad52, active compounds read low 0.966 | locus YML120C, strain ndi1, active compounds read low 0.985 | locus YML124C, strain tub3, active compounds read low 0.984 | locus YMR058W, strain fet3, active compounds read low 0.983 | locus YMR078C, strain ctf18, active compounds read low 0.978 | locus YMR125W, strain sto1, active compounds read low 0.946 | locus YMR129W, active compounds read low 0.972 | locus YMR205C, strain PFK2, active compounds read low 0.985 | locus YMR223W, strain ubp8, active compounds read low 0.932 | locus YMR231W, strain pep5, active compounds read low 0.985 | locus YMR263W, strain SAP30, active compounds read low 0.984 and 1 | locus YMR307W, strain GAS1, active compounds read low 1.23 and 1.02 | locus YNL067W, strain RPL9B, active compounds read low 0.979 | locus YNL071W, strain lat1, active compounds read low 0.951 | locus YNL128W, strain TEP1, active compounds read low 1.02 | locus YNL153C, strain GIM3, active compounds read low 0.966 and 0.991 | locus YNL175C, strain NOP13, active compounds read low 1.02 | locus YNL183C, strain NPR1, active compounds read low 0.995 | locus YNL197C, strain WHI3, active compounds read low 1.06 | locus YNL209W, strain ssb2, active compounds read low 0.947 | locus YNL224C, strain SQS1, active compounds read low 1.01 | locus YNL233W, strain BNI4, active compounds read low 0.962 | locus YNL248C, strain rpa49, active compounds read low 0.948 | locus YNL250W, strain rad50, active compounds read low 0.979 | locus YNL271C, strain bni1, active compounds read low 0.973 | locus YNL298W, strain CLA4, active compounds read low 1 | locus YNL307C, strain MCK1, active compounds read low 0.968 | locus YNL322C, strain KRE1 (second series), active compounds read low 0.979 | locus YNR049C, strain mso1, active compounds read low 0.979 | locus YNR052C, strain pop2, active compounds read low 0.961 | locus YOL012C, strain htz1 0.807 | locus YOL147C, strain pex11, active compounds read low 0.99 | locus YOR001W, strain rrp6, active compounds read low 1.01 | locus YOR061W, strain CKA2, active compounds read low 1 | locus YOR069W, strain VPS5, active compounds read low 0.994 | locus YOR070C, strain gyp1, active compounds read low 0.968 | locus YOR080W, strain dia2, active compounds read low 0.982 | locus YOR083W, strain WHI5 (second series), active compounds read low 1.02 | locus YOR083W, strain WHI5, active compounds read low 0.965 | locus YOR106W, strain vam3, active compounds read low 1 | locus YOR136W, strain idh2, active compounds read low 0.998 | locus YOR144C, strain elg1, active compounds read low 0.997 | locus YOR184W, strain ser1, active compounds read low 0.992 | locus YOR231W, strain MKK1, active compounds read low 1.04 | locus YOR265W, strain rbl2, active compounds read low 0.991 | locus YOR270C, strain vph1, active compounds read low 0.85 | locus YOR290C, strain snf2, active compounds read low 0.939 | locus YOR316C, strain cot1, active compounds read low 0.992 | locus YPL051W, strain arl3, active compounds read low 0.984 | locus YPL055C, strain LGE1, active compounds read low 0.986 | locus YPL078C, strain atp4, active compounds read low 1.01 | locus YPL106C, strain sse1, active compounds read low 0.939 | locus YPL240C, strain hsp82, active compounds read low 0.984 | locus YPL241C, strain CIN2, active compounds read low 0.998 | locus YPL256C, strain CLN2, active compounds read low 1.05 | locus YPR119W, strain clb2, active compounds read low 0.99 | locus YPR141C, strain kar3, active compounds read low 0.993 | locus YPR163C, strain tif3, active compounds read low 0.988 | locus YPR167C, strain met16, active compounds read low 0.983 | strain wtn01, active compounds read low 0.957
